Data from the supplement of paper PMC13380429.

What was measured:
[1] = system: Vero E6 infected with SARS-CoV-2; experiment: morphology score (similarity to uninfected cells); higher = more like uninfected cells; settings: 24 h
[2] = system: Vero E6 infected with SARS-CoV-2; experiment: SARS-CoV-2 infection rate relative to infected DMSO; higher = more infection, active = 60 or less; settings: 24 h

SMILES	morphology score [1]	SARS-CoV-2 infection rate [2]
O=C(O)[C@H](Cc1c[nH]c2ccccc12)N1C(=O)c2ccccc2C1=O (10 µM)	-0.0791	115% (inactive)
N[C@@H]1CCN(c2cccnc2)C1 (10 µM)	0.0226	102% (inactive)
C[C@H](Oc1cc(-c2cnn(C3CCNCC3)c2)cnc1N)c1c(Cl)ccc(F)c1Cl [crizotinib-(S)] (10 µM)	0.602	23% (active)
O=c1[nH]cnc2c1ncn2[C@H]1CC[C@@H](CO)O1 [didanosine] (10 µM)	0.186	112% (inactive)
Cc1ccsc1C(=CCCN1CCC[C@@H](C(=O)O)C1)c1sccc1C [tiagabine] (10 µM)	0.0772	109% (inactive)
O=C1C(O)=C(O)C(=O)C(O)=C1O [tetroquinone] (10 µM)	0.0422	106% (inactive)
C1=C2CCCN[C@H]2[C@@H]2C[C@H]1[C@H]1CCCCN1C2 [aloperine] (10 µM)	0.199	102% (inactive)
C[C@]12CC[C@H](O)C[C@H]1CC[C@@H]1[C@@H]2CC[C@]2(C)[C@@](O)(c3ccoc3)CC[C@]12O [rostafuroxine] (10 µM)	-0.206	118% (inactive)
CC(C)(C)c1cc(C(C)(C)C)c(NC(=O)c2c[nH]c3ccccc3c2=O)cc1O [ivacaftor] (10 µM)	0.363	93% (inactive)
CC1=CC[C@@H](C(C)(C)O)C[C@@H]1O [sobrepin] (10 µM)	-0.0987	114% (inactive)
CCOC(=O)[C@H](CCc1ccccc1)N[C@@H](C)C(=O)N(CC(=O)O)C1Cc2ccccc2C1 [delapril] (10 µM)	-0.0271	108% (inactive)
COC(=O)Nc1ccc2[nH]cc(CCNC(C)=O)c2c1 (10 µM)	0.0711	108% (inactive)
CS(=O)(=O)Nc1ccc(Cc2noc(-c3ccc4[nH]cc(CCN)c4c3)n2)cc1 (10 µM)	0.141	103% (inactive)
Cc1cc([N+](=O)[O-])ccc1NS(=O)(=O)c1cc(Cl)ccc1Cl (0.833333 µM)	0.153	101% (inactive)
Cc1ncc(-c2ccnc(Nc3ccc(S(C)(=O)=O)cc3)n2)n1C(C)C (0.833333 µM)	-0.165	99.5% (inactive)
N#C[C@@H]1C[C@@H]2C[C@@H]2N1C(=O)[C@@H](N)C12CC3CC(CC(O)(C3)C1)C2 (10 µM)	-0.0311	105% (inactive)
CC(=O)Nc1ccc(NC(=S)NC(=O)c2ccc(C(C)(C)C)cc2)cc1 [tenovin-1] (10 µM)	-0.0316	109% (inactive)
CC(C)NC(=O)N1CC[C@H](NC2=Nc3cc(F)ccc3N(CC(F)F)c3ccc(Cl)cc32)C1 (0.833333 µM)	0.0642	89% (inactive)
COc1ccc(C(=O)N2CCCC2=O)cc1 [aniracetam] (10 µM)	0.0647	106% (inactive)
COc1ccc(Cl)cc1[C@]1(F)C(=O)Nc2cc(C(F)(F)F)ccc21 [flindokalner] (10 µM)	0.165	99.5% (inactive)

SMILES	morphology score [1]	SARS-CoV-2 infection rate [2]
CCC(=O)N[C@@H]1Cc2ccccc2[C@H](c2ccccc2)C1 (10 µM)	-0.0816	110% (inactive)
O=C(O)c1cc(-c2ccc(F)cc2F)ccc1O [diflunisal] (10 µM)	-0.15	110% (inactive)
COC(=O)C1=C(C#N)NC(C)=C(C(=O)OC(C)C)C1c1cccc([N+](=O)[O-])c1 (stereo not given) [nilvadipine] (10 µM)	-0.0761	106% (inactive)
O=C1COc2nccc(-c3ccccc3F)c2CN1Cc1cc(C(F)(F)F)cc(C(F)(F)F)c1 (10 µM)	-0.194	108% (inactive)
CN(C)NC(=O)CCC(=O)O [daminozide] (10 µM)	0.0765	95% (inactive)
COC(=O)N[C@H](C(=O)N1CCC[C@H]1C(=O)Nc1ccc([C@@H]2CC[C@@H](c3ccc(NC(=O)[C@@H]4CCCN4C(=O)[C@@H](NC(=O)OC)C(C)C)cc3)N2c2ccc(C(C)(C)C)cc2)cc1)C(C)C [ombitasvir] (10 µM)	0.125	113% (inactive)
C[C@]12C=CC(=O)C=C1CC[C@@H]1[C@@H]2[C@@H](O)C[C@@]2(C)[C@H]1CC[C@]2(O)C(=O)COP(=O)(O)O [prednisolone-sodium-phosphate] (10 µM)	-0.0179	93.5% (inactive)
CCCCCCCCCCCCCCCC(=O)OC[C@H](O)[C@H]1OC(=O)C(O)=C1O [L-ascorbyl-6-palmitate] (10 µM)	-0.0423	112% (inactive)
COc1c2ccoc2cc2oc(=O)ccc12 [bergapten] (10 µM)	0.0727	108% (inactive)
CCc1cc2cc(OC)c(OC)cc2c(Cc2ccccc2)n1 [moxaverine] (10 µM)	0.495	86% (inactive)
CC12CCC(C(Br)C1=O)C2(C)C (stereo not given) [3-bromocamphor] (10 µM)	-0.0927	106% (inactive)
Cc1c(N)cccc1Cn1ccc(OCCc2cccs2)cc1=O (10 µM)	0.0738	102% (inactive)
O=C(O)C1=CCNCC1 [isoguvacine] (10 µM)	0.0662	99.5% (inactive)
Cc1noc(-c2ccc(-c3ccc(CC(=O)O)cc3)cc2)c1NC(=O)O[C@H](C)c1ccccc1 (0.833333 µM)	0.148	112% (inactive)
CC(=O)O[C@H]1CC[C@@]2(C)C(=CC[C@@H]3[C@@H]2CC[C@]2(C)C(=O)CC[C@@H]32)C1 [prasterone-acetate] (10 µM)	-0.259	110% (inactive)
CC(C)(C)NC(=O)N[C@H](C(=O)N1C[C@H]2[C@@H]([C@H]1C(=O)NC(CC1CCC1)C(=O)C(N)=O)C2(C)C)C(C)(C)C (stereo not given in full) [boceprevir] (10 µM)	0.133	113% (inactive)
COC(=O)[C@H](NC(=O)c1cc(-c2ccccc2)nc2ccccc12)c1ccccc1 (10 µM)	0.0787	100% (inactive)
CO[C@@H](C(=O)N1Cc2[nH]nc(NC(=O)c3ccc(N4CCN(C)CC4)cc3)c2C1)c1ccccc1 [danusertib] (10 µM)	0.109	115% (inactive)
CCC(CC)CC1(C(=O)Nc2ccccc2SC(=O)C(C)C)CCCCC1 [dalcetrapib] (10 µM)	0.152	111% (inactive)
CN1CC(=O)N=C1NC(=O)Nc1cccc(Cl)c1 [fenobam] (10 µM)	-0.115	107% (inactive)

SMILES	morphology score [1]	SARS-CoV-2 infection rate [2]
CN(C)CCC=C1c2ccccc2CCc2ccccc21 [amitriptyline] (10 µM)	0.0472	100% (inactive)
C[C@H]1C[C@H]2[C@@H]3CCC4=CC(=O)C=C[C@]4(C)[C@@]3(Cl)[C@@H](O)C[C@]2(C)[C@@]1(O)C(=O)CO [beclomethasone] (10 µM)	0.101	89.5% (inactive)
COc1c(C)c2c(c(O)c1C/C=C(\C)CCC(=O)OCCN1CCOCC1)C(=O)OC2 [mycophenolate-mofetil] (10 µM)	-0.124	108% (inactive)
COc1ccc2[nH]c(-c3ccccc3)c(CCNC(C)=O)c2c1 [2-phenylmelatonin] (10 µM)	0.062	107% (inactive)
CCOC1O[C@H]([C@@H](COCc2ccccc2)OCc2ccccc2)[C@H](OCc2ccccc2)[C@H]1O (stereo not given in full) [tribenoside] (10 µM)	-0.0493	102% (inactive)
CCC1(c2ccccc2)C(=O)NCNC1=O [primidone] (10 µM)	0.097	102% (inactive)
COc1cc2ncnc(Nc3ccc(Cl)cc3F)c2cc1OC (10 µM)	-0.174	117% (inactive)
CCCSc1nc(N[C@@H]2C[C@H]2c2ccc(F)c(F)c2)c2nnn([C@@H]3C[C@H](OCCO)[C@@H](O)[C@H]3O)c2n1 [ticagrelor] (10 µM)	-0.0229	104% (inactive)
C[C@@]12C[C@@]3(O)O[C@@H](O1)[C@]1(COC(=O)c4ccccc4)[C@H]3C[C@@]12O[C@@H]1O[C@H](CO)[C@@H](O)[C@H](O)[C@H]1O [paeoniflorin] (10 µM)	0.192	92.5% (inactive)
c1ccc2nc(C3=NCCN3)cnc2c1 (10 µM)	0.177	93% (inactive)
CC(=O)NCCc1c[nH]c2ccccc12 [N-acetyltryptamine] (10 µM)	0.0383	94.5% (inactive)
COC(=O)Nc1nc2cc(Sc3ccccc3)ccc2[nH]1 [fenbendazole] (0.833333 µM)	0.126	106% (inactive)
O=C(O)CCCCC(=O)O [adipic-acid] (10 µM)	-0.0456	105% (inactive)
CC(C)(C)NC(=O)N[C@H](C(=O)N1C[C@H]2[C@@H]([C@H]1C(=O)NC(CC1CCC1)C(=O)C(N)=O)C2(C)C)C(C)(C)C (stereo not given in full) [Boceprevir] (10 µM)	0.133	100% (inactive)
CC1(C)C(/C=C/C=C/C=C/C=C2\N(CCCCS(=O)(=O)O)c3ccc4ccccc4c3C2(C)C)=[N+](CCCCS(=O)(=O)[O-])c2ccc3ccccc3c21 [indocyanine-green] (10 µM)	0.0305	109% (inactive)
Oc1c(Cl)cc(Cl)cc1Sc1cc(Cl)cc(Cl)c1O [bithionol] (10 µM)	-0.096	106% (inactive)
CC(C)Cc1ccc([C@@H](C)C(=O)NS(C)(=O)=O)cc1 [reparixin] (10 µM)	0.135	100% (inactive)
O=C(O)CCC(=O)C(=O)O [2-oxoglutaric-acid] (10 µM)	-0.135	110% (inactive)
CO[C@]12C[C@@H](COC(=O)c3cncc(Br)c3)CN(C)[C@@H]1Cc1cn(C)c3cccc2c13 [nicergoline] (10 µM)	0.275	81% (inactive)
CC(C)(C)CC(C)(C)c1cc(Cc2cc(C(C)(C)CC(C)(C)C)cc(-n3nc4ccccc4n3)c2O)c(O)c(-n2nc3ccccc3n2)c1 [bisoctrizole] (10 µM)	-0.0457	114% (inactive)
